The values below come from paper PMC4336329 (PLoS ONE, 2015).

SMILES strings stand for the structures. Out of some 310,000 compounds screened, about 14,000 (4.5%) showed an effect of 50% or more. Effects have a minus sign here. What follows is part of a selection rich in strong results, with near analogues and random picks from the rest.
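Note: peak tail current of the secondary pulse compared with the same well before compound.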

Sequence of human ether-à-go-go-related gene (hERG) potassium channel (Q12809 whole entry, looked up): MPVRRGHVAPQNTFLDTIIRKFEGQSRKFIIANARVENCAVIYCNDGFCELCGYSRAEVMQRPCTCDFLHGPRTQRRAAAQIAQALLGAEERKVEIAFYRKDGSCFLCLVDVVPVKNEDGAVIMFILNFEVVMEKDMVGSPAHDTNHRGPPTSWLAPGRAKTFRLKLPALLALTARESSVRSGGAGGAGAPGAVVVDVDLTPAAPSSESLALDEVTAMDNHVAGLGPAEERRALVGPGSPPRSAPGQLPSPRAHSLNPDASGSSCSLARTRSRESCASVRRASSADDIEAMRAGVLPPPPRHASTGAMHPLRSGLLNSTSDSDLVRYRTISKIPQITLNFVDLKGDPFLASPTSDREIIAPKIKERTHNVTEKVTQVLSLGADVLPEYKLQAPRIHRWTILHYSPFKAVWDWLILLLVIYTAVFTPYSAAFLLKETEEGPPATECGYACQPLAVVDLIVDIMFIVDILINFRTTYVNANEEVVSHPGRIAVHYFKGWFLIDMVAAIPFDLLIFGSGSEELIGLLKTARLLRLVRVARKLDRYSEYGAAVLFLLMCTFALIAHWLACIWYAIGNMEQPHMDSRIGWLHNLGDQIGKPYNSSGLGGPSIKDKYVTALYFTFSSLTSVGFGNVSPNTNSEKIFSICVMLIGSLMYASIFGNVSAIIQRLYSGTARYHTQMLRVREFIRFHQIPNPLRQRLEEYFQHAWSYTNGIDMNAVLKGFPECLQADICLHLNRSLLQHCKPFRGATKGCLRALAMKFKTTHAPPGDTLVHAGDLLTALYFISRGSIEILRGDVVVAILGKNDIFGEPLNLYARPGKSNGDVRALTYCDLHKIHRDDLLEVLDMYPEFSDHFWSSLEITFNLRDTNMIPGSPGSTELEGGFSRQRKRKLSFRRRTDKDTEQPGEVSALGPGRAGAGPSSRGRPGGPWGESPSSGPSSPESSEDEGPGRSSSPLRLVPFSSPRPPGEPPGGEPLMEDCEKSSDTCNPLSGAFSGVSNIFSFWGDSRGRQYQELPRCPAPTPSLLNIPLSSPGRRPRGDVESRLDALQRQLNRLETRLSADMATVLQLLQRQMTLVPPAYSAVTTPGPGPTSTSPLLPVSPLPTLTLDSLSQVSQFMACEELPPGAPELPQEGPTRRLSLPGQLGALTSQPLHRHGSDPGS

This experiment concerns the target human ether-à-go-go-related gene (hERG) potassium channel (human, UniProt Q12809). Description: primary screen, population patch clamp on CHO cells stably expressing hERG; higher = less effect of the substance.
On to `COc1ccccc1Cn1c(-c2ccco2)nc2nc3ccccc3nc21`, for which the “hERG current change (%, negative = inhibition) at 10uM” value is -4.67%. In the case of `NC(=O)COC(=O)CC(NC(N)=O)c1ccc(Cl)cc1` (stereo not shown) it was 17.6%. To `CC(=O)NCCc1nc2cc(NC(=O)c3ccccc3)ccc2n1C` belongs -25.6%; to `CCN(CC(=O)NCc1ccc(Cl)cc1)CC(=O)NC1(C#N)CCCC1`, -19.2%; to `C(=N\Nc1nc(N2CCOCC2)nc(N2CCOCC2)n1)/c1ccco1`, 30.2%. In the case of `Cc1ccc(Cn2nnc3c(=O)[nH]c(C4CCN(S(=O)(=O)c5ccc(F)cc5)CC4)nc32)cc1` it was 6.62%; in that of `CCOC(=O)c1oc2ccccc2c1NC(=O)COc1ccc(F)cc1`, 14%; in that of `Cc1cc(S(=O)(=O)NCc2cccnc2)ccc1F`, -3.24%. For `O=C(NCC1CCCN(Cc2ccc3nonc3c2)C1)c1ccc(F)cc1` (stereo not shown), the “hERG current change (%, negative = inhibition) at 10uM” value is given as -60.8%. To `O=S(=O)(/N=C(/Nc1ccc(F)cc1F)c1ccccc1)c1ccc(Br)cc1` belongs 12.3%. As for `O=C(CCCSc1nc2ccccc2[nH]1)N1CCN(c2ccc([N+](=O)[O-])cc2)CC1`, the “hERG current change (%, negative = inhibition) at 10uM” value was -79.9%. To `COc1ccc(-n2c(CNc3ccc(C)cc3)nnc2SCC(=O)Nc2nc(-c3ccccc3)cs2)cc1` belongs -23.1%; to `Cc1ccc(-c2nnc(N3CCN(C(=O)CSc4ncn[nH]4)CC3)c3ccccc23)cc1`, -32.6%; to `C=CCOc1ccccc1C1C2=C(CC(C)(C)CC2=O)Nc2c1c(=O)n(C)c(=O)n2C` (stereo not shown), -3.8%. For the molecule `O=C(NCc1ccc2c(c1)OCO2)c1ccc(CSCc2cccc(Cl)c2)o1`, the “hERG current change (%, negative = inhibition) at 10uM” value is recorded as -11.1%. To `Cc1ccccc1NC(=O)CCN1CCN(Cc2ccccc2)CC1` belongs -27.2%; to `Cn1c2ccccc2c2nnc(N/N=C/c3ccc(O)cc3)nc21`, -0.978%.

Take `CCc1nnc(NC(=O)CSc2nnc(CNc3cccc(Cl)c3)n2CC)s1`: the “hERG current change (%, negative = inhibition) at 10uM” value is recorded as -59.6%. In the case of `O=C(CSc1nc2[nH]ncc2c(=O)[nH]1)Nc1cccc([N+](=O)[O-])c1` it was -19.2%; in that of `O=C(NC1CCC(O)CC1)c1cccc2cccnc12` (stereo not shown), 7.2%; in that of `Fc1ccc2[nH]c3c(N4CCN(C5CCCCC5)CC4)ncnc3c2c1`, -46.7%. Regarding `CCCN1CNC(=S)N(c2cccc(C)c2)C1`, the “hERG current change (%, negative = inhibition) at 10uM” value is reported as 17%. Consider `C=CCn1c(O)c(N=NC(=O)CNC(=O)/C=C/c2ccco2)c2ccccc21`, for which the “hERG current change (%, negative = inhibition) at 10uM” value is on record as -58.2%. In the case of `CCN1CCN(CCc2nc3cc([N+](=O)[O-])ccc3n2C)CC1` it was -16.9%; in that of `Cc1cccc(CN2CCC(C(=O)Nc3ccc(Oc4cccnc4)cc3)CC2)c1`, -14%; in that of `FC(F)(F)c1cccc(Nc2nc(N3CCOCC3)nc(N3CCOCC3)n2)c1`, 15.6%.

Regarding `Cc1ccc(-c2cn(-c3ccc(OC(F)F)cc3)c3[n+]2CCCCC3)cc1.[Br-]`, the “hERG current change (%, negative = inhibition) at 10uM” value is on record as -61.6%.

As to `CC(C)Oc1ccc(CNC(=O)Oc2ccccc2)cc1`, the “hERG current change (%, negative = inhibition) at 10uM” value is given as 8.19%. As to `COc1ccc(S(=O)(=O)N2CCCCCC2)cc1NC(=O)CN1C(=O)NC(C)(c2ccc(C)cc2)C1=O` (stereo not shown), the “hERG current change (%, negative = inhibition) at 10uM” value is -12.8%. As to `CCOC(=O)/C(C#N)=C1\CCCN1CC(N)=S`, the “hERG current change (%, negative = inhibition) at 10uM” value is recorded as 2.57%. Turning to `CC1CCN(CC(O)COc2cccc(F)c2)CC1` (stereo not shown), the “hERG current change (%, negative = inhibition) at 10uM” value was -24.8%. `CCN1CCCCC(=N/O)/C(=N/O)CCCC1`: the “hERG current change (%, negative = inhibition) at 10uM” value is given as 25.5%. In the case of `COc1ccc(Cl)cc1NC(=O)NC1CCCCC1` it was 10.3%; in that of `Cc1ccc(-n2ncc(C(=O)O)c2C2CCN(C(=O)OC(C)(C)C)CC2)cc1`, -3.86%; in that of `COc1ccc(C(CNC(=O)c2cc3c(s2)CCC(C)C3)N2CCCC2)cc1` (stereo not shown), -57.7%. To `Cc1ccccc1N1CCN(C2CCCN(C(=O)c3noc4c3CCCC4)C2)CC1` (stereo not shown) belongs -63.5%; to `OCC1(CCc2ccccc2)CCCN(C/C=C/c2ccccc2)C1` (stereo not shown), -73.5%; to `CCCNC(=O)Cn1nc(C(F)(F)F)c2c1CCCC2`, 9.29%. To `O=C1NCC(O)=C1C=NC12CC3CC(CC(C3)C1)C2` [4246017] belongs 12.6%; to `O=C(Oc1nsnc1N1CCOCC1)N1CCOCC1`, 15.3%; to `CCn1cc(CN(C)S(=O)(=O)c2ccc3ccccc3c2)c(C)n1`, -1.17%. Regarding `Oc1ccc(N=Nc2cccc(C(F)(F)F)c2)cc1C=Nc1ccc(N2CCOCC2)cc1`, the “hERG current change (%, negative = inhibition) at 10uM” value came to 15.6%. To `O=C(c1cccnc1)N1c2ccccc2Sc2ccccc21` belongs -18.1%. In the case of `Clc1cccc(OCCN2CCN(CCOc3cccc(Cl)c3)CC2)c1` it was -70.8%; in that of `Cl.Clc1cccc(OCCN2CCCC2)c1`, 2.13%.

For `COC(=O)c1ccc(C(=O)N2CCCC(N3CCN(c4ccccc4)CC3)C2)nc1` (stereo not shown), the “hERG current change (%, negative = inhibition) at 10uM” value is recorded as -22.4%. To `c1ccc(C[C@H]2CN=C(Nc3ccccc3)N2CCC2CCCC2)cc1` belongs -70.4%.

As for `COCCn1cnc2c1c(=O)n(CC(=O)OCC(=O)NCCCc1ccccc1)c(=O)n2Cc1ccccc1`, the “hERG current change (%, negative = inhibition) at 10uM” value is -57.9%. To `C/C(=N\Nc1ccc(Cl)cc1)c1c(O)cc(C)oc1=O` belongs 15.3%; to `COc1ccc(/C(O)=C2/C(=O)C(=O)N(CCN(C)C)C2c2ccc(OC)c(OC)c2)c(C)c1` (stereo not shown), 11%; to `Cc1cccc(-n2c(C)nc3c(cnn3-c3ccc(F)cc3)c2=O)c1`, -12.6%. To `O=C(CCC1CCN(C(=O)c2ccco2)CC1)NCc1ccc(F)cc1` belongs -72.6%; to `O=C1CC2(CCCCC2)Oc2ccc(Cl)cc21`, 1.26%.

Regarding `CCCOC(=O)c1c(NC(=O)C2C3C=CC(C3)C2C(=O)O)sc2c1CCC(C)C2` (stereo not shown), the “hERG current change (%, negative = inhibition) at 10uM” value is -59.3%. In the case of `CC(=O)N(CC(=O)O)c1ccccc1C(=O)O` it was 12%; in that of `CN1CCN(C(=O)c2cc3ccccc3[nH]2)CC1`, -3.26%. On to `CC(C)[C@@H](COc1ccccc1)N1CCN(Cc2ccccc2)CCC1=O`, for which the “hERG current change (%, negative = inhibition) at 10uM” value is recorded as -29.6%. To `CCS(=O)(=O)Nc1cccc(C2=NN(S(=O)(=O)c3ccc(C)cc3)C(c3ccco3)C2)c1` (stereo not shown) belongs 12.9%.
